Source: PubChem BioAssay (several laboratories)
DAX1 inh-1: DAX1 (NR0B1) inhibitors on StAR promoter, primary screen, cell-based, luminescence, SF-1 (NR5A1), full-length DAX-1; inhibition, % at 6.8 µM; HEK293T StAR-luciferase reporter, SF-1/DAX-1 repression relief; 370,000 tested, 1.1% active;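 active = inhibition above the mean over all tested compounds plus 3 SD, cut at about 3.6% in these data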;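 note: 0% = DAX-1 cells with DMSO and 100% = cells lacking DAX-1 with DMSO; higher inhibition means more luminescence from relief of DAX-1 repression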
hgDAF12 agonist: H. glycines DAF-12 receptor agonists, primary screen, cell-based, luminescence, HEK293, GAL4 fusion, UAS-luciferase. AID 687014, 2013. Nuclear hormone receptor DAF-12 (Heterodera glycines), GAL4 fusion. activation, % at 6.8 µM. 370,000 tested, 1.8% active. HEK293 GAL4-hgDAF12 UAS-luciferase reporter, agonist luminescence; normalized to butyrate control;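 active = activation above a cutoff set at the mean of all screened compounds plus 3 SD, cut at about 10% in these data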;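 note: 0% = DMSO wells and 100% = sodium butyrate wells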
DAX1 inh-2: DAX1 (NR0B1) inhibitors, primary screen, cell-based, HEK293, Gal4-DAX1, luciferase luminescence; Nuclear receptor subfamily 0 group B member 1 (Homo sapiens), P51843; HEK293 Gal4-DAX1 luciferase reporter; inhibition, % at 6.75 µM; 340,000 tested, 0.99% active;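 active = inhibition above the mean over all tested compounds plus 3 SD, cut at about 4.2% in these data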;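 note: 0% = DAX1-transfected cells with DMSO and 100% = empty-vector control cells with DMSO; inhibition shows as a rise in luminescence from relieved DAX1 repression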
Target sequence (P51843 207-470 limits assumed): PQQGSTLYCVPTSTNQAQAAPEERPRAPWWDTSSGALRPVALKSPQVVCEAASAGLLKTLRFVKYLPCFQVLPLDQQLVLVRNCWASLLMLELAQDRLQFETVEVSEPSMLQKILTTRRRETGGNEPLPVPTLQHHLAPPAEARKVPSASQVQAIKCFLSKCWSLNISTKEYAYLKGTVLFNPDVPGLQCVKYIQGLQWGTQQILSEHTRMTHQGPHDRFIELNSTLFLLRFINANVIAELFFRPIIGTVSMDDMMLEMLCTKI
ssDAF-12 act: S. stercoralis DAF-12 nuclear receptor activators, primary screen, cell-based, luminescence, HEK293, GRIP1 co-expression, lit1-tk-luc; Nuclear hormone receptor DAF-12 (Strongyloides stercoralis); HEK293 ssDAF-12/GRIP1 lit1-tk-luc reporter; % of 3 µM dafachronic acid response; activation, % at 6.8 µM; 370,000 tested, 1% active; AID 652126, 2013;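 active = activation above the mean over all tested compounds plus 3 SD, cut at about 0.9% in these data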;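 note: 0% = DMSO-only wells and 100% = 3 µM delta7-dafachronic acid wells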
hcDAF-12 act: H. contortus DAF-12 nuclear receptor activators, primary screen, cell-based, luminescence, HEK293, lit1-tk-luc reporter; HEK293 hcDAF-12 lit1-tk-luc reporter; 0% DMSO, 100% Δ7-dafachronic acid; activation, % at 6.8 µM; 370,000 tested, 1.4% active; AID 652067, 2013;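 active = activation above the mean of all tested compounds plus 3 SD, cut at about 5.5% in these data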;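 note: 100% = response to 3 µM Δ7-dafachronic acid high control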
Rev-erbA mod: modulators of Rev-erb alpha DNA binding, primary screen, biochemical, FITC-DNA, fluorescence polarization, uHTS | Nuclear receptor subfamily 1 group D member 1 (Homo sapiens), P20393 | Rev-erbα–FITC-DNA binding, 90 min | activity, % at 10 µM | 370,000 tested, 0.79% active | AID 1259318, 2017;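 active = activity above about 14%, limit read from the data; passing the limit was not always enough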;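 note: 0% = DMSO wells with 35 nM protein and 100% = DMSO wells with 750 nM protein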
Numbers without * were called inactive; . = not tested or not shown. Shown are actives, neighbours in structure and some others; about 4.8% of the full set was active somewhere.

SMILES	DAX1 inh-1	hgDAF12 agonist	DAX1 inh-2	ssDAF-12 act	hcDAF-12 act	Rev-erbA mod
O=C(COC(=O)c1n[nH]c2ccccc12)Nc1ccc(Cl)cc1[N+](=O)[O-]	0	0	0	0	2	0
O=C1COc2ccccc2C(c2nnnn2-c2ccc3ccccc3c2)N1C1CC1 (stereo not given)	-1	1	.	0	-2	-3
O=C1NCCN/C1=C\C(=O)c1ccccc1	1	6	1	0	-1	-2
COC(=O)[C@]12C[C@H](CC(=O)N3CCC(c4ccccc4)CC3)C(=O)N(CCc3ccc(OC)c(OC)c3)C1=C[C@H](COCc1ccccc1)O[C@@H]2C	-1	2	.	-1	-2	0
Cc1ccc(Nc2nnc(-c3ccc4c(c3)OCO4)o2)c(C)c1	1	4	0	-1	0	2
Cc1nn2cc(-c3ncc(C(F)(F)F)cc3Cl)cnc2c1Br	2	13*	.	0	3	3
COc1ccc(CCNC(=O)CN2C(=O)C(=O)N(C3CCCC3)C2=O)cc1OC	1	1	0	1.3*	0	-3
O=C(Nc1ccc2c(c1)CCC2)c1ccc(Br)o1	2	13*	3	0	5.8*	3
CCn1c(SCC(=O)Nc2ccc(NC(C)=O)cc2)nc2c([nH]c3ccccc32)c1=O	0	1	1	1.1*	5.6*	14
COc1ccc2c(c1)CCCN2C(=O)C1CCCN(S(=O)(=O)c2ccc(Br)s2)C1 (stereo not given)	-1	-3	.	-2	-3	-2
Cc1ccccc1NC(=O)N1CCCC(c2nc(-c3ccc(C(C)C)cc3)no2)C1 (stereo not given)	0	11*	-4	0	5	0
COc1ccc(C(=O)NCC(=O)OCc2ccc(Br)cc2)cc1	1	0	0	-2	2	-5
COc1ccc(-c2cc3ccccc3n2CC(O)CN2CCC(C)CC2)cc1 (stereo not given)	3	3	3	0	5.7*	-2
CCN(CCn1cccn1)C(=O)CCc1nnc(-c2ccccc2)o1	1	8	-1	-1	1	-5
Cc1ccsc1/C=N/Nc1ncnc2nc[nH]c12	3	3	4.6*	-1	2	-3
Nc1[nH]c(C(=O)c2ccc(Br)cc2)c(-c2ccccc2Cl)c1C(=O)NCCc1c[nH]c2ccccc12	0	-1	.	-1	0	1
Cc1ccc(-c2ccc(C)c(N)c2C)c(C)c1N	-1	-3	0	-1	-2	-9
CC/C(C)=N/N1C(=O)c2ccccc2NC1(C)CC (stereo not given)	0	7	6.2*	-1	1	4
O=C1c2ccccc2NC(c2ccc3c(c2)OCCO3)N1c1ccc2c(c1)OCCO2 (stereo not given)	2	12*	-2	0	4	-1
CC(C)[C@H](NC(=O)N1CC(=O)Nc2ccccc21)C(=O)N[C@H](Cc1ccccc1)C(=O)O	0	-3	1	-1	-2	1
CCC(C)(C)n1nnnc1CN1CCC(O)(c2cccc(C(F)(F)F)c2)CC1	-1	1	0	-1	0	-5
O=S(=O)(CC1NCc2cc(F)ccc21)NCc1ccc(F)cc1 (stereo not given)	-1	0	.	-1	1	0
O=C(CCC(=O)c1cccs1)c1cccs1	3	12*	4	0	4	-4
O=c1cc(-c2ccc(O)cc2)oc2ccc3ccccc3c12	-4	-12	-4	-2	-3	-28
COC(=O)[C@]12C[C@H](CC(=O)N3CCN(C(=O)c4ccco4)CC3)C(=O)N(CCc3ccc(OC)c(OC)c3)C1=C[C@H](C(C)(C)C)O[C@@H]2C	0	-4	.	-1	-4	12
SMILES	DAX1 inh-1	hgDAF12 agonist	DAX1 inh-2	ssDAF-12 act	hcDAF-12 act	Rev-erbA mod
COc1ccc(S[C@]2(C(=O)N3CCCC3)CC(=O)N(C(=O)Nc3ccc(C)c(Cl)c3)[C@@H]2c2ccc(OC)cc2)cc1	0	-1	.	-1	-1	4
CCC(=O)Nc1ccc(C(=O)N/N=C/c2cc(Br)c(OC)cc2OC)cc1	0	1	0	1.9*	5	6
COc1ccccc1CNC(=O)N(CCc1c(C)[nH]c2ccccc12)Cc1cccs1	-2	1	.	-1	2	-5
CN(C)c1cccc(-c2nnc(SCCCC#N)o2)c1	2	11*	1	0	5	-5
O=C(O)Cn1c(=S)sc2ccccc21	1	2	1	1.0*	2	0
O=[N+]([O-])c1cccc2ccc(/C=C/c3ccc(Cl)cc3)nc12	1	6	0	0	4	-4
C/C(=N\NC(=O)c1ccco1)c1cc(Cl)sc1Cl	3.8*	7	2	0	2	3
C[C@@H]1COc2cc(Br)ccc2S(=O)(=O)N1Cc1cn(CCC2OCCO2)nn1	-1	-1	.	-1	-2	7
COc1ccc(N(CC(=O)Nc2cc([N+](=O)[O-])ccc2C)S(C)(=O)=O)cc1OC	-1	0	0	1.3*	0	1
Cc1ccn(C(C)CC(=O)N2CCc3ccccc32)n1 (stereo not given)	1	3	0	0	6.2*	-8
COc1ccccc1/C=C/C1(C(=O)NC2CCCC2)CC(=O)N1c1ccccc1 (stereo not given)	-1	0	4.9*	-2	-2	6
CCCCCN1CCCCC(NC(=O)c2ccccc2OC)C1=O (stereo not given)	-1	1	.	-1	-2	-3
CC1(C)CC(=O)N(CC(=O)N2CCN(c3cccc(C(F)(F)F)c3)CC2)c2ccccc2S1(=O)=O	-1	-2	.	-2	-2	11
OC(COc1ccc2ccccc2c1Cl)CN1CCOCC1 (stereo not given)	2	12*	2	-1	1	6
O=C(O)c1cc(-c2ccc3c(c2)OCO3)nc2ccc(Cl)cc12	1	1	0	1	5.8*	-2
NS(=O)(=O)c1ccc(NC(=S)NC(=O)C2CCCC2)cc1	0	-2	1	-1	5.8*	-3
O=C(COC(=O)C1CC1)Nc1ccc2c(c1)OCO2	0	-1	0	-2	1	3
CCOC1=C2CN(S(=O)(=O)c3ccc(C)cc3)[C@H](c3ccccc3)C[C@H]2[C@H]2C(=O)N(c3ccccc3)C(=O)[C@H]2C1	4.0*	-1	.	-1	0	4
CCOC(=O)Cn1cc(CN2CCS(=O)(=O)N(Cc3ccc(Cl)cc3)C(C(=O)OC)C2)nn1 (stereo not given)	-1	1	.	-1	-1	-5
Nc1cc(=O)[nH]c(SCCNS(=O)(=O)c2ccccc2)n1	0	3	-2	0.9*	3	-1
O=C(OC12CCCN(C1)/C(=C/c1cccc(Cl)c1)C2)c1ccco1 (stereo not given)	2	-1	.	-1	-1	18
